Data taken from PubChem BioAssay AID1159580 (chemical genetic matrix, 2015).
Values joined by “and” are separate entries in the source; they are usually repeats but may differ in a detail not shown here. Equal entries are not always repeated. Among all 5,500 compounds or so, about 2,000 (36%) were called active. Inconclusive results (about 18%) are left out. No stated cut-off is given here; in the data, active means normalized growth mostly below about 0.91 (no sharp cut-off); inconclusive means no clear call, values can overlap the other calls; inactive means mostly above about 0.92. The list shows a part of the results.

Experiment: chemical genetic growth profiling, strain panel (AID 1159580);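 further: tested at 20 µM; growth read once vehicle control cultures reached saturation at 30 °C; 1 = growth at the plate median or of vehicle wells; lower values mean less growth of the strain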
Conditions: S. cerevisiae deletion strains, growth OD

Measured: normalized growth

CC1O[C@@H](Oc2c(-c3ccc(O)c(O)c3)oc3cc(O)cc(O)c3c2=O)[C@H](O)[C@H](O)[C@H]1O (some centres not stated)
inactive: locus YAL013W, strain DEP1, hits give low values 1 | locus YAL021C, strain ccr4, hits give low values 1 | locus YAL026C, strain drs2, hits give low values 0.996 | locus YAL030W, strain snc1, hits give low values 0.999 | locus YBL061C, strain skt5, hits give low values 0.993 | locus YBR009C, strain hhf1, hits give low values 0.99 | locus YBR021W, strain FUR4, hits give low values 1.01 | locus YBR023C, strain chs3, hits give low values 0.995 | locus YBR171W, strain sec66, hits give low values 0.971 | locus YBR229C, strain ROT2, hits give low values 1 | locus YBR231C, strain swc5, hits give low values 0.985 | locus YBR279W, strain paf1, hits give low values 0.995 | locus YCL011C, strain gbp2, hits give low values 0.997 | locus YCL016C, strain dcc1, hits give low values 0.993 | locus YCL029C, strain bik1, hits give low values 0.978 | locus YCL061C, strain MRC1, hits give low values 0.985 | locus YCL069W, strain vba3, hits give low values 0.991 | locus YCR088W, strain abp1, hits give low values 0.985 | locus YDL005C, strain med2, hits give low values 0.979 | locus YDL035C, strain GPR1, hits give low values 1 | locus YDL040C, strain nat1, hits give low values 0.984 | locus YDL074C, strain BRE1, hits give low values 0.965 | locus YDL101C, strain DUN1, hits give low values 0.991 | locus YDL134C, strain PPH21, hits give low values 1 | locus YDL185W, strain tfp1, hits give low values 0.956 | locus YDL192W, strain arf1, hits give low values 0.985 | locus YDR001C, strain nth1, hits give low values 0.999 | locus YDR069C, strain doa4, hits give low values 0.985 | locus YDR101C, strain arx1, hits give low values 0.999 | locus YDR137W, strain rgp1, hits give low values 1.01 | locus YDR150W, strain NUM1, hits give low values 0.998 | locus YDR159W, strain sac3, hits give low values 0.97 | locus YDR162C, strain NBP2, hits give low values 1 | locus YDR195W, strain ref2 0.967 | locus YDR297W, strain sur2, hits give low values 0.987 | locus YDR318W, strain mcm21, hits give low values 0.986 | locus YDR334W, strain swr1, hits give low values 0.995 | locus YDR335W, strain msn5, hits give low values 1 | locus YDR388W, hits give low values 0.994 | locus YDR392W, strain spt3, hits give low values 0.98 | locus YDR502C, strain sam2, hits give low values 1.01 | locus YEL003W, strain gim4, hits give low values 0.994 | locus YEL037C, strain rad23, hits give low values 0.997 | locus YEL061C, strain CIN8 (second series), hits give low values 0.995 | locus YEL061C, strain CIN8, hits give low values 0.996 | locus YER015W, strain faa2, hits give low values 0.973 | locus YER016W, strain bim1, hits give low values 0.994 | locus YER110C, hits give low values 0.993 | locus YER111C, strain swi4, hits give low values 0.997 | locus YER155C, strain BEM2 (second series), hits give low values 0.982 | locus YER155C, strain BEM2, hits give low values 0.995 | locus YER167W, strain BCK2, hits give low values 0.999 | locus YFR010W, strain ubp6, hits give low values 0.988 | locus YGL078C, strain dbp3, hits give low values 0.992 | locus YGL086W, strain mad1, hits give low values 1.03 | locus YGL167C, strain pmr1, hits give low values 0.99 | locus YGL173C, strain kem1, hits give low values 0.979 | locus YGL227W, strain vid30, hits give low values 0.979 | locus YGL240W, strain doc1, hits give low values 0.976 | locus YGL248W, strain PDE1, hits give low values 1 | locus YGL253W, strain hxk2, hits give low values 0.985 | locus YGR078C, strain PAC10, hits give low values 0.98 | locus YGR135W, strain pre9, hits give low values 0.989 | locus YGR229C, strain SMI1, hits give low values 1 | locus YGR252W, strain gcn5, hits give low values 1.18 | locus YHR013C, strain ard1, hits give low values 0.982 | locus YHR027C, strain rpn1, hits give low values 0.988 | locus YHR030C, strain SLT2, hits give low values 0.997 and 0.954 | locus YHR079C, strain IRE1 (second series), hits give low values 0.989 | locus YHR079C, strain IRE1, hits give low values 0.962 | locus YHR094C, strain hxt1, hits give low values 0.982 | locus YHR129C, strain ARP1, hits give low values 0.987 | locus YHR142W, strain chs7, hits give low values 0.995 | locus YHR200W, strain rpn10, hits give low values 0.986 | locus YIL066C, strain RNR3, hits give low values 1 | locus YIL073C, strain SPO22, hits give low values 0.95 | locus YIL125W, strain kgd1, hits give low values 0.987 | locus YIR030C, strain dcg1, hits give low values 0.991 | locus YJL092W, strain hpr5, hits give low values 0.985 | locus YJL095W, strain BCK1 (second series), hits give low values 0.998 | locus YJL095W, strain BCK1, hits give low values 0.952 and 0.984 | locus YJL115W, strain asf1, hits give low values 0.991 | locus YJL129C, strain trk1, hits give low values 1 | locus YJL134W, strain LCB3, hits give low values 0.997 | locus YJL154C, strain vps35, hits give low values 0.993 | locus YJL164C, strain tpk1, hits give low values 0.984 | locus YJL166W, strain qcr8, hits give low values 0.994 | locus YJL168C, strain set2, hits give low values 0.996 | locus YJL187C, strain SWE1 (second series), hits give low values 0.988 | locus YJL187C, strain SWE1, hits give low values 0.989 | locus YJR043C, strain POL32, hits give low values 0.987 | locus YJR066W, strain TOR1, hits give low values 0.922
